biological target: Glucose transporter (Leishmania mexicana) (UniProt O61059); test: ST_JUDE_LEISH: Cytotoxicity at 2uM final concentration against transgenic Leishmania Mexicana promastigotes LmGT2 that are glucose transport deficient and complemented with the L. Mexicana glucose transporter 2. Activity is measured by DNA content using SYBR green in vitro; type: functional

| Compound | inhibition |
| --- | --- |
| O=C(/C=C/c1ccc(Cl)c(Cl)c1)NCCCCN1CCC(c2c[nH]c3ccccc23)CC1 | -0.01% |
| O=C(NCCN1CCCC1)c1cccc(-c2ccc(-c3nc4cc(F)ccc4[nH]3)cc2)c1 | -1.28% |
| CC1(C)N=C(N)N=C(N)N1OCc1cc(Cl)c(CON2C(N)=NC(N)=NC2(C)C)cc1Cl | -2.89% |
| CC(C)CCCC(C)(C)NC[C@@H](O)[C@H](Cc1ccccc1)NC(=O)c1cc(NC(C)C)cc(N2CCCCS2(=O)=O)c1 | -3.27% |
| N=C(N)Nc1ccc(OCCCCCOc2ccc(NC(=N)N)cc2)cc1 | 0.71% |
| Cc1cc(OCCCN2CCC(NS(=O)(=O)c3cc(Br)c(Cl)s3)CC2)c2ccccc2n1 | -0.25% |
| CN1CCN(c2cc3c(cc2Cl)CCN3C(=O)Cc2ccc(Cl)c(NC(=O)Nc3cccc(C#N)c3)c2)CC1 | -0.22% |
| Cc1cc(C2CCN(CCCCNC(=O)c3ccc(NC(=O)c4ccc(Cl)cc4)cc3)CC2)c(C)cc1OC(C)C | -1.68% |
| O=C(Nc1ccc(Cl)c(Cl)c1)N[C@H]1CCN(CCCCCNC(=O)C2CC2c2ccc(Cl)c(Cl)c2)C1 (stereo not given in full) | 10.6% |
| COc1ccc2ncc(F)c(CCN3C[C@H](CNCc4cc(C#N)c5c(c4)OCCO5)[C@H](O)C3)c2n1 | 1.91% |
| Cc1cccc(C(O)CNc2ccnc(Nc3cccc(-c4csc(C)n4)c3)n2)c1 (stereo not given) | 2.54% |
| COc1ccc(C(=O)N2CCC(CN3CCOC(c4ccccc4)(c4ccccc4)C3)CC2)cc1 | 2.45% |
| SC(=Nc1ccc(Cl)c(Cl)c1)NN=Cc1ccccn1 | -1.58% |
| COc1ccc(-c2cccc(NC(=O)c3ccc(F)cc3)c2)cc1CNC(C)C | 3.19% |
| COc1ccc2nccc([C@@H](O)CN3CCC(NCc4ccc5cccc(O)c5n4)CC3)c2c1 | 3.46% |
| c1ccc2c(c1)ncc1c3ccccc3[nH]c21 | 4.67% |
| Nc1nc(N)c2c(Cl)c(CNc3cccc(C(=O)O)c3)ccc2n1 | 3.26% |
| COc1ccc(Cn2c(SCc3ccc(C)cc3)nc3cc(OC)c(OC)cc3c2=N)cc1Cl | -2.37% |
| COc1ccc(CNCc2ccccc2)cc1-c1ccc(S(=O)(=O)NCCN2CCCC2)cc1 | -2.76% |
| O=C(NC1CC1)c1ccc(Cn2c(SCc3cccc([N+](=O)[O-])c3)nc3ccccc3c2=O)cc1 | 0.2% |

| Compound | inhibition |
| --- | --- |
| O=C(Nc1ccc(Oc2ccccc2)cc1)N(Cc1ccc(-c2cccc(CN3CCNCC3)c2)cc1)C1CCN(Cc2ccccc2)CC1 | 3.01% |
| CC1CCN(CC[C@H]2CCCN2S(=O)(=O)c2cccc(NC(=O)c3cc4ccccc4s3)c2)CC1 | 3.15% |
| COc1cc(Cc2cnc(N)nc2N)cc(OCC(C)(C)C(=O)O)c1OC | -0.23% |
| CCc1ccc(NC(=O)c2ccc(CN3CCCN(Cc4cccc(C)c4)CC3)cc2)cc1 | 5.79% |
| N#Cc1cccc(C(=O)NC2CCN(CCCCCNC(=O)/C=C/c3ccc(Cl)c(Cl)c3)CC2)c1 | 7.61% |
| COc1ccc(CN2CCC(CNCCc3ccccc3Oc3ccccc3)CC2)cc1 | -2.59% |
| c1ccc(CCNc2nc(NCC(c3ccccc3)c3ccccc3)c3nc[nH]c3n2)cc1 | 1.17% |
| O=c1c(Br)ccccc1Br | 2.97% |
| COCC(C)n1c(SCC(=O)Nc2cc(C(F)(F)F)ccc2Cl)nc2ccccc2c1=O (stereo not given) | 2.72% |
| Cc1nc(N)nc(N)c1-c1cc(Cl)c(Cl)c(Cl)c1 | 1.22% |
| Cc1cc(C)c(NC(=O)N[C@H]2CCN(CCCCCNC(=O)/C=C/c3ccc(Cl)c(Cl)c3)C2)c(C)c1 | 1.3% |
| Nc1ccc(-c2ccc(NC(=O)Nc3ccccc3)cc2)cn1 | 3.08% |
| O=C(NC1CCN(Cc2ccccc2)CC1)c1ccc(-c2nc3cc(Cl)c(F)cc3[nH]2)cc1 | 2.45% |
| Fc1ccc(C=NN=c2cc[nH]c3ccccc23)cc1 | 8.73% |
| N=C(N)c1ccc2[nH]c(SCc3ccccc3)nc2c1 | 0.24% |
| O=C(NCCN1CCCC1)c1cccc(-c2ccc(-c3nc4ccccc4[nH]3)cc2)c1 | 4.26% |
| O=C(Nc1cc(Cl)c(Cl)cc1NC(=O)c1cccc(-c2ccccc2)c1O)c1cccc(-c2ccccc2)c1O | 2.6% |
| COc1ccc2ncc(F)c(CCN3CC(O)C(CNCc4ccc(F)cc4)C3)c2n1 (stereo not given) | 2.68% |
| COc1ccc2ncc(F)c(CCN3C[C@H](CNCc4cc(F)c5c(c4)NC(=O)CO5)[C@H](O)C3)c2n1 | 0.92% |
| COc1ccc2c(c1)CC(NCc1ccc(-c3ccc4nc[nH]c4c3)cc1)C2 (stereo not given) | 1.31% |
